In all, about 420,000 compounds went through this assay and about 50,000 (12%) were called active. Where a call stands in place of a potency, no number is given. Another 26% or so got no clear call; they are omitted. Calls follow the shape of the dose curve; as a rule, active = well fitted inhibition curve with a large enough effect; inconclusive = small, poorly fitted or top-dose-only effect; inactive = flat fitted curve, though single readings scatter. For the sample, actives were picked, then their nearest neighbours and some compounds at random.
assay: qHTS for Inhibitors of human tyrosyl-DNA phosphodiesterase 1 (TDP1): qHTS in cells in presence of CPT; conditions: chicken DT40 Tdp1-/-;hTDP1 cells + 20 nM CPT, ATP luminescence, 48 h; series mostly up to 46.2 µM; also: nearly all actives have a fitted effect of over 55% in size
In short: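 Chicken DT40 Tdp1-/- cells stably complemented with human TDP1 were seeded at 400 cells/well in medium containing 20 nM camptothecin, exposed to pin-transferred compounds, and grown at 37 °C for at least 48 hr. Viability was read as ATP luminescence.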
Potency is read from the fitted curve at half-maximal effect.

Structure (SMILES)	Potency	activity change, negative = growth inhibition
Cc1ccc(O)c(-c2cc(C(=O)Nc3c(C)n(C)n(-c4ccccc4)c3=O)[nH]n2)c1	inactive	–
Clc1ccc(C2CC(c3cccs3)n3ncnc3N2)cc1Cl (stereo not given)	inactive	–
O=[N+]([O-])c1ccc(NC(=S)N2CCN(c3ccccn3)CC2)cc1	16.4 µM (active)	–
C/C(=N\Nc1ccc(S(N)(=O)=O)cc1[N+](=O)[O-])c1cccs1	inactive	–
O=C(NCCCN1CCOCC1)c1ccccc1NS(=O)(=O)c1ccc(Br)cc1	inactive	–
COc1cccc(N2CC(NC(=O)/C=C\c3ccccc3)CC2=O)c1 (stereo not given)	inactive	–
Cc1cc(C)c(NC(=O)c2cc3sc(Cl)cc3n2C)c(C)c1	inactive	–
c1ccc(C2CNCc3c2ccc2ccccc32)cc1 (stereo not given)	14.6 µM (active)	–
CCc1ccccc1NC(=O)NCCN1CCCCC1	inactive	–
COc1ccc(OCCCC(=O)NCCc2ccccc2)cc1	inactive	–
CC(=O)Nc1ccc(S(=O)(=O)Oc2ccc(Br)cc2C(=S)N2CCOCC2)cc1	inactive	–
CCOc1cccc(OCCCOc2cccc3cccnc23)c1	inactive	–
O=C(Nc1nc(-c2ccncc2)cs1)C1COc2ccccc2O1 (stereo not given)	20.6 µM (active)	–
COCCn1cnc2c1c(=O)n(CC(=O)NN)c(=O)n2Cc1ccccc1	inactive	–
Cc1noc(C)c1C(=O)N1CCC1(C)C(=O)NS(=O)(=O)c1ccc(C#N)cc1 (stereo not given)	inactive	–
Cc1ccc(C2=Nc3c(ccc4ccccc34)C(c3ccncc3)=NN2)cc1	18.4 µM (active)	–
CC1(C(=O)NS(=O)(=O)c2ccc(Cl)cc2)CCN1C(=O)CC1CCCC1 (stereo not given)	inactive	–
Cc1cc2c3ccccc3[nH]c(=O)n2n1	inactive	–
Cc1nnc(CN(C)Cc2cn[nH]c2-c2ccc(-c3ccccc3)cc2)o1	inactive	–
Nc1nc2cc(Cl)ccc2n1N	inactive	–
COCCNC(=O)CCCN1C(=O)c2ccccc2Sc2ncccc21	inactive	–
CC(C)C1=CC2=CC[C@H]3[C@](C)(C(=O)O)CCC[C@]3(C)C2CC1 (stereo not given in full)	–	26.1% [at 9.04 µM] (inactive)
CC(C)=CCN1CCC2(CCc3ccccc32)CC1	11.6 µM (active)	–
COc1ccc(NC(=O)C2CCC(CNC(=O)[C@@H]3Cc4ccccc4CN3)CC2)cc1 (stereo not given in full)	inactive	–
Cc1ccc(CNC(=O)C(=O)c2cn(CC(=O)N3CCCC3)c3ccccc23)cc1	inactive	–
CSc1ccccc1OCc1cc(C(=O)N2C[C@H]3CC[C@H]2C3)no1	inactive	–
O=Cc1c(N2CCN(c3cccc(Cl)c3)CC2)nc2ccccn2c1=O	inactive	–

Structure (SMILES)	Potency	activity change, negative = growth inhibition
CN1CCN(C(=O)c2ccccc2NC(=O)COc2ccccc2Cl)CC1	inactive	–
O=C1NC[C@H](CCCCN2C[C@H](Cc3ccc(O)cc3)N(CC3CCCCC3)C(=O)C2=O)N(CCc2ccccc2)C1=O	inactive	–
CC(=O)N1CCCc2cc(S(=O)(=O)N3CCCC(C(=O)NCc4ccc(Cl)cc4)C3)ccc21 (stereo not given)	18.4 µM (active)	–
CCOC(=O)[C@H](CCc1ccccc1)N[C@@H](C)C(=O)N1CC2(C[C@H]1C(=O)O)SCCS2	inactive	–
CC(NC(=O)c1cccc(S(=O)(=O)N2CCc3ccccc3C2)c1)c1ccco1 (stereo not given)	inactive	–
CC(=O)c1ccc(NC(=O)COc2ccccc2-c2nc(-c3ccccc3)no2)cc1	inactive	–
Cc1c(Br)c([N+](=O)[O-])nn1CC(=O)N1CCN(Cc2ccccc2)CC1	inactive	–
CCOc1ccc(N(CC(=O)Nc2cccc(OC)c2)S(C)(=O)=O)cc1	inactive	–
COc1ccc(NC(=O)CCN2CCCC2)c(OC)c1	inactive	–
O=c1cc(CO)oc(CN2CCC(Cc3ccccc3)CC2)c1O	inactive	–
CCCc1ccc(C(O)c2ncc(-c3cccc(OC)c3)[nH]2)cc1 (stereo not given)	16.4 µM (active)	–
COc1ccc(Nc2cc(C)nc(-n3nc(C)cc3C)n2)cc1	0.517 µM (active)	–
CC(=O)N(C)c1ccc(NC(=O)Nc2cccc3ccccc23)cc1	inactive	–
CCN(CC)S(=O)(=O)c1ccc2nc(COC(=O)c3n[nH]c4ccccc34)[nH]c2c1	inactive	–
Cc1ccc(S(=O)(=O)CC(=O)NC(C)c2ccccc2)cc1 (stereo not given)	inactive	–
CC1=C(C(=O)N(C)C)CC(CC(=O)NCCN2CCOCC2)C(=O)N1Cc1ccccc1 (stereo not given)	inactive	–
Cc1ccc(N(Cc2cc3ccccc3[nH]c2=O)C(=O)c2cccs2)cc1	inactive	–
C=CCN1C(=O)c2ccc(C(=O)N3CCC(C(=O)OCC)CC3)cc2C1=O	inactive	–
O=S(=O)(c1ccc2nc(NCc3ccccc3Cl)ccc2c1)N1CCCCC1	10.3 µM (active)	–
O=C1NC(CC(=O)N2CCC(n3c(C4CCC4)nc4cccnc43)CC2)c2ccccc21 (stereo not given)	–	-6.43% [at 9.04 µM] (inactive)
Fc1ccccc1N=C1Nc2cccc3cccc1c23	inactive	–
CCn1cc(C(=O)NC2CCCCCC2)c(=O)c2cc(S(=O)(=O)N3CCCCC3)ccc21	29.1 µM (active)	–
CCCNC(=O)c1ccc(N2CCC3(CC2)CC(c2ccc(Cl)cc2)=NO3)c([N+](=O)[O-])c1	23.1 µM (active)	–
COCc1[nH][nH]c(=O)c1C=Nc1ccc(F)cc1F	inactive	–
CC(C)=C1C2CCC1C1C(=O)N(NC(=O)c3ccco3)C(=O)C21 (stereo not given)	inactive	–
Cc1cc(OCC(=O)NCC(O)c2ccccc2)c2c(C)c(C)c(=O)oc2c1 (stereo not given)	inactive	–
COc1ccc(-c2nc3cnccn3c2NC(C)(C)CC(C)(C)C)cc1O	20.6 µM (active)	–

Structure (SMILES)	Potency	activity change, negative = growth inhibition
COc1ccc(CCOC(=O)CNC(=O)c2ccc(Cl)cc2Cl)cc1	inactive	–
COc1ccc(Cn2ccn(Cc3cccc(OC)c3)c(=O)c2=O)cc1	inactive	–
O=C(O)c1ccc(-n2nc(-c3ccccc3)c3ccccc3c2=O)cc1	inactive	–
Cc1cccc(NC(=O)c2cccc(C(=O)Nc3cccc(C)c3C)n2)c1C	inactive	–
COc1ccc(-c2nnc(SC(=O)N3c4ccccc4Sc4ccccc43)o2)cc1	8.2 µM (active)	–
O=C(Nc1cccc(Cl)c1N1CCOCC1)c1cccnc1	inactive	–
O=C(CCNS(=O)(=O)c1ccc(Br)cc1)NCC1CCCO1 (stereo not given)	inactive	–
COc1ccccc1C(=O)NCCn1cc(SCC(=O)NCc2ccco2)c2ccccc21	inactive	–
Cc1nn(Cc2ccccc2)c(C)c1NS(=O)(=O)c1ccccc1	inactive	–
COCCNc1nc(-n2nc(C)cc2C)nc2sc3c(c12)CCCC3	3.66 µM (active)	–
O=C(CN(c1cc(C(F)(F)F)ccc1Cl)S(=O)(=O)c1ccccc1)NCc1cccnc1	20.6 µM (active)	–
C#CCOCCOCCOCCNc1nc(N2CCN(C(=O)Cn3cc(CCO)nn3)CC2)nc(N2CCN(C(=O)[C@H](CCCCN)n3cc(CCCC)nn3)CC2)n1	inactive	–
O=C(CN1CCC(NC(=O)Nc2ccccc2)CC1)Nc1cccc([N+](=O)[O-])c1	inactive	–
Cn1ccc(=Nc2ccc(NC(=O)c3ccc(N=c4ccn(C)c5ccc([N+](=O)[O-])cc45)cc3)cc2)cc1	3.66 µM (active)	–
CN1CCN(c2ccc(NC(=O)c3ccccc3)cc2)CC1	inactive	–
O=C(NCc1ccco1)c1nc2ncccn2n1	inactive	–
Cn1cccc1-c1nc2ccccc2n1C	inactive	–
O=C(O)CC/C(=C\c1cc2c(cc1Br)OCO2)c1nc2ccccc2s1	inactive	–
Cc1sc2ncnc(N3CCC(C(=O)Nc4nc5ccc(Cl)cc5s4)CC3)c2c1C	8.2 µM (active)	–
CC1C(=O)C(C)C(c2ccc(O)cc2)NC1c1ccc(O)cc1 (stereo not given)	inactive	–
CCc1c(C)nc(SCC(=O)NC2CCCC2)[nH]c1=O	inactive	–
Cn1c(=N)n(CC(O)c2ccccc2)c2ccccc21 (stereo not given)	inactive	–
COC(=O)C1=C[C@@H](C(=O)OC)[C@@H]2C3=C(C(=O)[C@]2(C)NC(=O)c2ccccc2)[C@H](C)n2c(=O)n(C)c(=O)n2[C@@H]3C1	inactive	–
O=C1CN(C(=O)COC(=O)/C=C/c2ccc(F)cc2)c2ccccc2N1	inactive	–
CCOCCOC(=O)C1=C(C)NC(=O)NC1c1ccc2c(c1)OCO2 (stereo not given)	inactive	–
COc1ccccc1/C=C/C=N/n1c(-c2ccc(Cl)cc2Cl)n[nH]c1=S	inactive	–
COc1ccc(Br)cc1CNC(=O)c1cc(=O)[nH]c2ccc(S(=O)(=O)N3CCCC3)cc12	inactive	–

Structure (SMILES)	Potency	activity change, negative = growth inhibition
Cc1cc(O)ccc1-c1cc(C(=O)NCc2cc(C(F)(F)F)cc(C(F)(F)F)c2)[nH]n1	18.4 µM (active)	–
COc1ccc(NC(=O)C(CC(C)C)NC(=O)C2CCC(C)CC2)cc1 (stereo not given)	inactive	–
CN1CCN(Cc2nc3cc(NC(=O)COc4ccc([N+](=O)[O-])cc4)ccc3n2C)CC1	inactive	–
CCC(=O)N1CCc2cc(Br)c(S(=O)(=O)NCCN3CCCCC3CC)cc21 (stereo not given)	inactive	–
CCOc1c(Br)cc(/C=C2\C(=O)N(CCC#N)N=C2C)cc1OC	20.6 µM (active)	–
CC1(C(=O)NS(=O)(=O)Cc2cccc(Cl)c2)CCN1C(=O)Cc1ccc(Cl)cc1Cl (stereo not given)	inactive	–
Cn1c2c(c(=O)n(C)c1=O)C(c1cccc(F)c1)C(C#N)=C(N)O2 (stereo not given)	inactive	–
Cc1cccc(C(=O)Nc2nnc(S(=O)(=O)N3CCCCCC3)s2)c1	inactive	–
COc1cc(C(=O)NCC(c2ccc(Cl)cc2)N2CCOCC2)cc(OC)c1OC (stereo not given)	16.4 µM (active)	–
Cc1[nH]n(-c2ccc(Cl)cc2)c(=O)c1/C=N/n1c(C)nc2ccccc2c1=O	20.6 µM (active)	–
C[C@H]1Cn2cnc(C(=O)N[C@H](C)c3ccccc3)c2C(=O)N1	inactive	–
O=C(COc1nsnc1N1CCOCC1)Nc1ccccc1Cl	inactive	–
COc1ccccc1Cn1c(CO)nc2ccccc21	inactive	–
Cc1cnc(C(=O)OCc2c(C)cc(C(C)(C)C)cc2C)cn1	inactive	–
CC(=O)c1nn(-c2ccccc2)c(=Nc2ccccc2)cc1C	inactive	–
Cc1cc(C(=O)Cn2cnc3cc([N+](=O)[O-])ccc3c2=O)c(C)n1CC1CCCO1 (stereo not given)	14.6 µM (active)	–
CSc1ccc(S(=O)(=O)N2CCC(C(=O)NCc3ccncc3)CC2)cc1	inactive	–
CCc1nonc1NC(=O)c1oc2ccc(Cl)cc2c1C	inactive	–
O=C(CSC1CC(=O)N(CCc2ccccc2)C1=O)Nc1ccc(Cl)cc1 (stereo not given)	inactive	–
CC(C)CC(=O)N1CCN(Cc2ccccc2Br)CC1	inactive	–
CCOC(=O)C1=C(c2ccc(OC)cc2)C(=O)c2ccccc2C1=O	1.16 µM (active)	–
COc1ccc(NC(=O)CCCC2CCCCC2)c(OC)c1	inactive	–
COc1ccc(F)cc1S(=O)(=O)NCC(c1ccc2c(c1)OCO2)N1CCN(C)CC1 (stereo not given)	inactive	–
CCn1c(SCC(=O)N(C)C2CCS(=O)(=O)C2)nnc1-c1cccs1 (stereo not given)	inactive	–
